aDG glyco up: alpha-DG glycosylation activation | Pro5-aDG cells, alpha-DG glycosylation AlphaScreen (IIH6); 0% Pro5, 100% B10-LARGE cell signal | activation, % at 10 µM | 360,000 tested, 0.22% active;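 active = activation of at least 8% versus controls, or a plate z-score of at least 8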;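 note: Pro5 are CHO cells carrying HIG-tagged alpha-DG that lacks glycosylation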
APOBEC3A inh: blocks human APOBEC3A ssDNA deamination; P31941; recombinant A3A, FAM/TAMRA ssDNA deamination fluorescence; inhibition, % at 20 µM; 330,000 tested, 0.41% active;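 active = at least 40% inhibition at 20 µM here, with at most 30% in a related deaminase screen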;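 note: plate controls were A3A with DMSO for no effect and wells lacking A3A enzyme for full effect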
Target sequence (P31941 whole entry, looked up): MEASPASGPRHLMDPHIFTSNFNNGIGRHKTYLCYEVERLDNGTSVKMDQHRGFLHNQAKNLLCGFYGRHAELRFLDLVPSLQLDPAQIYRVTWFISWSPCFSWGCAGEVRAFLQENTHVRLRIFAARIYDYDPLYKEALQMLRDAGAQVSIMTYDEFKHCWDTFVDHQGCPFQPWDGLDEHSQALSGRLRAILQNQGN
ALR H2O2 inh: inhibitors of human sulfhydryl oxidase ALR; P55789; purified ALR, DTT oxidation, H2O2 HRP-luminol luminescence; inhibition, % (test concentration not listed); 290,000 tested, 3.8% active;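 active = mean replicate inhibition above about 79%, with every replicate also reaching it, limit read from the data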
Target sequence (P55789 whole entry, looked up): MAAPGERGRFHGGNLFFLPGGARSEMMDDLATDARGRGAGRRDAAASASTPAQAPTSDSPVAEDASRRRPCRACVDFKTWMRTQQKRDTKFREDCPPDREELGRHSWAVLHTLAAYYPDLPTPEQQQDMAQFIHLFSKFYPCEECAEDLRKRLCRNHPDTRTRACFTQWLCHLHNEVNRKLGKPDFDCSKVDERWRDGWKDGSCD
rCAG binder: molecules binding r(CAG) RNA repeats; r(CAG) RNA repeat, TO-PRO-1 dye displacement fluorescence; 370,000 tested, 1.3% active; inhibition, % at 3 µM;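 active = inhibition above the plate cutoff, the mean of all test compounds on that plate plus 3 SD, cut at about 35% in these data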;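 note: 0% = DMSO alone and 100% = 100 µM mitoxantrone as full dye displacement; higher means more dye released from RNA so lower well fluorescence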
A3G deaminase: blocks human APOBEC3G single-stranded DNA deamination. Q9HC16. recombinant A3G, ssDNA deamination FAM/TAMRA fluorescence. inhibition, % at 20 µM. 330,000 tested, 0.28% active. AID 493012;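 active = inhibition of at least 40% at 20 µM, with no more than 30% in the related APOBEC3A deaminase screen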;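 note: plate controls were DMSO wells with A3G for no effect and wells lacking A3G enzyme for full effect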
PHOSPHO1 inh: inhibitors of human PHOSPHO1 phosphatase. inhibition, % at 13.3 µM. 290,000 tested, 1.1% active. Q8TCT1. recombinant PHOSPHO1, absorbance phosphatase assay; in the data active = inhibition above about 60%
APOBEC3A confirm: confirmation of human APOBEC3A DNA deaminase inhibitors; recombinant A3A, ssDNA deaminase UDG fluorescence assay; shares compounds with APOBEC3A inh; inhibition, % at 20 µM; 1,400 tested, 63% active;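 active = inhibition reaching a set limit, 80% of the first screen's cutoff, at 20 µM in any replicate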;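 note: plate controls were DMSO wells with A3A for no effect and wells lacking A3A enzyme for full effect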
UDG A3A counter: inhibits UDG, flagging false APOBEC3A inhibitors. shares compounds with APOBEC3A inh. UDG counterscreen, FAM/TAMRA uracil oligo fluorescence. inhibition, % at 20 µM. 1,000 tested, under 10 active. AID 504714; call rule not given here
* = called active by the depositor; x = no result given; ! = not confirmed by another sample. An excerpt weighted towards active compounds, which were near 5.4% of everything screened.

SMILES	aDG glyco up	APOBEC3A inh	ALR H2O2 inh	rCAG binder	A3G deaminase	PHOSPHO1 inh	APOBEC3A confirm	UDG A3A counter
CCCCN1C(=O)/C(=C\c2ccco2)C(=O)N(CCc2ccccc2)C1=O	0	7	x	27	9	-23	x	x
Cn1c[n+](C)cc1C(O)c1ccccc1 (stereo not drawn)	0	60*	-15	4	17	96*!	51*	-3
COC(=O)C1=C(c2ccc(F)cc2F)C[C@@H]2CC[C@H]1N2C(=O)N1CCCCC1	0	-1	1	-6	-5	x	x	x
C[N+]1(C)C2CCC1CC(OC(=O)C(CO)c1ccccc1)C2 (stereo not drawn)	0	68*	-8	1	17	-10	74*	-4
C=CCN1C(=O)NC(=O)/C(=C/c2cccn2C)C1=O	0	-4	55	5	-5	27	x	x
CC(C)(C)C(=O)c1cn(CC(=O)NCc2ccco2)c2ccccc12	0	59*	-3	-3	15	-11	46*	-2
CN1C(=O)NC(=O)/C(=C\c2ccc([N+](=O)[O-])o2)C1=O	0	65*	-33	x	26	-10	54*	x
Cc1cc(C(=O)CN2CCCC2)c(C)n1-c1ccc(F)cc1	0	5	0	3	1	30	x	x
COc1ccc(C(C)=O)cc1CN1CC=C(c2ccccc2)CC1	0	56*	-2	x	5	6	33*	-2
COc1ccccc1OCC(=O)N1CCCC(N2CCN(c3ccc(F)cc3)CC2)C1 (stereo not drawn)	0	-1	95*	-10	-6	-11	x	x
C[N+]1(C)CCN(c2ccccc2)CC1	0	73*	-4	0	27	18	78*	0
CC[N+]12CCC(CC1)C(C(O)(c1ccccc1)c1ccccc1)C2 (stereo not drawn)	0	0	6	1	-5	20	x	x
COc1ccccc1N1CCN(CCc2c[nH]c3cc4c(cc23)OCO4)CC1	0	x	x	2	x	x	x	x
Cc1ccc2c(c1)C1C[N+](C)(CC(=O)c3ccc(Cl)cc3Cl)CCC1N2C(=O)c1ccc(F)cc1 (stereo not drawn)	0	79*	x	13	13	x	79*	-2
CCCC[N+]12CCC(CC1)C(C(=O)c1cccs1)C2 (stereo not drawn)	0	67*	-3	1	22	-65	78*	2
Cc1cc(N2CCNC[C@H]2C)ccc1N1CC[C@@H](O)C1	x	x	x	4	x	x	x	x
N/C(=N\[N+](=O)[O-])N1CCN(C(=O)OC2CCCC2)CC1	0	-4	-12	-2	-13	14	x	x
CCN(CC)P(=O)(c1n(CC)cc[n+]1CC)N(CC)CC	0	86*	-13	2	28	-79	73*	-2
COc1ccc2c(c1)NP(=S)(Oc1ccccc1)N2 (stereo not drawn)	0	10	98*	9	24	-102	x	x
Cc1ccccc1N1C(=O)NC(=O)/C(=C/c2ccc(N3CCOCC3)o2)C1=O	0	14	6	-46	11	23	x	x
O=C(NC1CN2CCC1CC2)c1cc(-c2ccc(Cl)cc2)nc2ccccc12 (stereo not drawn)	x	x	x	15	x	x	x	x
COc1ccc(-c2cc(=NCCCCCC(=O)O)c3cc(C)ccc3o2)cc1	0	x	x	1	x	-8	x	x
COc1cc2c(cc1OC)-c1c(OC)c(OC)cc3c1[C@H](C2)[N+](C)(C)CC3	1	83*	-10	0	23	33	71*	-1
NN=C1C(Cl)=C(Cl)C(Cl)=C1Cl	0	x	x	14	x	x	x	x
CCC(CO)(C(=O)OC1C[N+]2(C)CCC1CC2)c1ccccc1 (stereo not drawn)	0	56*	5	1	11	-10	70*	-2
CCOc1ccc(N2C(=O)NC(=O)/C(=C/c3cnc(SC)nc3)C2=O)cc1	0	-2	3	3	-6	-3	x	x
O=C(NCCN1CCC2(CC1)C(=O)NCN2c1ccccc1)c1cccnc1Cl	x	x	x	1	x	x	x	x

Screening results (PubChem BioAssay)
